This is an account of results in PubChem BioAssay (EPA / NIEHS).

The nature of assay [1]: APR_HepG2_NuclearSize_72hr: Apredica 72-hour HepG2 Assay for Nuclear Size (AID 2282925). The following applies: high-content imaging, actives raise or lower the signal. In outline:
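Nuclear size was read by high-content imaging of Hoechst 33342 stain after formaldehyde fixation. Compounds ran 72 h on HepG2 at 0.39 to 200 uM, with final DMSO 0.5% v/v. Curves fitted both directions relative to DMSO control.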

Assay [2] is described as follows: ATG_CRE_CIS: Attagene CIS-FACTORIAL HepG2 Assay for human cAMP Responsive Element (CRE) binding protein 3 (AID 2282926). The following applies: HepG2 CRE cis-reporter, Attagene multiplexed mRNA; actives raise or lower the signal. The procedure, abridged:
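Liver-derived HepG2, transfected with a CRE-containing reporter panel, exposed 24 h; transcript levels sized and quantified by capillary electrophoresis of labelled amplicons; signal changes either way referenced to vehicle.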

Assay [3] in a line: ATG_CMV_CIS: Attagene CIS-FACTORIAL HepG2 Assay for human CMV (Internal Marker) (AID 2282928).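 Note: endpoint acts as a background internal control marker rather than a target.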 The following applies: HepG2 CMV promoter reporter, transcription factor profiling; actives raise or lower the signal. In outline:
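24 h chemical treatment, HepG2 with transient multi-reporter transfection; RNA → oligo(dT) RT → PCR → 6-FAM extension → HpaI digest → CE fluorescence. Bidirectional fit, DMSO negative control.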

The nature of assay [4]: ATG_DR4_LXR_CIS: Attagene CIS-FACTORIAL HepG2 Assay for human Liver X Receptor (LXR), DR4 submotif (AID 2282929). The following applies: HepG2 Attagene DR4 cis-reporter, mRNA transcription; actives raise or lower the signal. The procedure, abridged: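 HepG2 cells were transiently transfected with multiple cis-regulated reporter units and dosed for 24 hours. The DR4 reporter mRNA was quantified by RT-PCR, 6-FAM labelling and capillary electrophoresis. Bidirectional fits used DMSO as baseline.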

In assay [5] the target is Aryl hydrocarbon receptor (Homo sapiens) (UniProt P35869). In words: ATG_Ahr_CIS: Attagene CIS-FACTORIAL HepG2 Assay for human Aryl Hydrocarbon Receptor (Ahr) (AID 2282930). Conditions: HepG2 AhR cis-factorial reporter transcription; actives raise or lower the signal. The procedure, abridged:
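Reporter mRNA levels, quantified by RT-PCR and fluorescent capillary electrophoresis, reflect endogenous AhR transcriptional activity in HepG2 cells carrying transfected cis-promoter reporter constructs. Readout at 24 h post-dose; gain or loss fitted against DMSO baseline.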

Assay [6] in a line: ATG_AP_1_CIS: Attagene CIS-FACTORIAL HepG2 Assay for human Activator Protein 1 (AP-1) (AID 2282931). Conditions: HepG2 Attagene cis-factorial AP-1 reporter mRNA; actives raise or lower the signal. The procedure, abridged: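 HepG2 cells transiently transfected with cis-element-driven reporter transcription units, dosed for 24 hours. Reporter mRNA measured by RT-PCR, 6-FAM labelling, HpaI digestion and capillary electrophoresis. Bidirectional fitting against DMSO baseline.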

Assay [7] can be described thus: ATG_AP_2_CIS: Attagene CIS-FACTORIAL HepG2 Assay for human Activator Protein 2 (AP-2) (AID 2282932). The following applies: HepG2 AP-2 cis-reporter, Attagene transcription factor profiling; actives raise or lower the signal. The procedure, abridged: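 Endogenous transcription factor activity is reported through transfected multiplex reporter constructs in HepG2, after 24 h of compound exposure. Transcripts were quantified by RT-PCR and capillary electrophoresis of fluorescent fragments. Bidirectional fit against DMSO.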

Assay [8] can be described thus: ATG_BRE_CIS: Attagene CIS-FACTORIAL HepG2 Assay for human Bone Morphogenetic Protein (BMP) Response Element (BRE) (AID 2282933). Conditions: HepG2 BMP response element reporter, Attagene transcription factor profiling; actives raise or lower the signal. The procedure, abridged: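 Endogenous transcription factor activity at a BMP response element was monitored in transfected HepG2 cells 24 h after dosing. Fluorescent RT-PCR products were resolved by capillary electrophoresis, and activity was fitted in both directions versus DMSO.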

Assay [9] has as its target Retinoic acid receptor alpha (Homo sapiens) (UniProt P10276). Put plainly: ATG_DR5_RAR_CIS: Attagene CIS-FACTORIAL HepG2 Assay for human Retinoic Acid Receptor Alpha (RARE), DR5 submotif (AID 2282934). Conditions: HepG2 Attagene cis-factorial RARE DR5 reporter, mRNA; actives raise or lower the signal. In outline:
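Reporter transcripts from a DR5-regulated unit, measured via RT-PCR plus capillary electrophoresis, reflect endogenous RAR activity in transiently transfected human HepG2 liver cells. Exposure lasted 24 h; gain or loss of signal scored against DMSO.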

For assay [10], the target named is Transcription factor E2F1 (Homo sapiens) (UniProt Q01094). In words: ATG_E2F_CIS: Attagene CIS-FACTORIAL HepG2 Assay for human E2F Transcription Factor 1 (AID 2282935). The following applies: HepG2 Attagene cis-reporter, E2F reporter RNA transcripts; actives raise or lower the signal. In outline: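 Gain or loss of reporter transcript, fitted against DMSO, reflects E2F1-driven transcription. Transiently transfected HepG2 dosed 24 h before RNA isolation. Quantified by fluorescent RT-PCR products separated by capillary electrophoresis.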
Chain of Transcription factor E2F1 (Homo sapiens) (Q01094 whole entry, looked up): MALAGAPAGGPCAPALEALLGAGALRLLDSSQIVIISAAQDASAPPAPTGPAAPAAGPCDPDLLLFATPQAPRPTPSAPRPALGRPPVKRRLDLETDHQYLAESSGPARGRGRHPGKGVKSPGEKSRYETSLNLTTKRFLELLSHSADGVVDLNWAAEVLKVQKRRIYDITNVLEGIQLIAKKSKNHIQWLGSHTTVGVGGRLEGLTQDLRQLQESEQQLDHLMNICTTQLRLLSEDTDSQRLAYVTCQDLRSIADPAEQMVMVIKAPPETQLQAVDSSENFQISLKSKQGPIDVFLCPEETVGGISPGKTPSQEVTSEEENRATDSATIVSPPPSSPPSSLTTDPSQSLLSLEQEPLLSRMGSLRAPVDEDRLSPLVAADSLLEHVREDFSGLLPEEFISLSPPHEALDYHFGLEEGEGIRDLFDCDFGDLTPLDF

Assay [11] in a line: ATG_E_Box_CIS: Attagene CIS-FACTORIAL HepG2 Assay for human Enhancer Box (E-box) (AID 2282936). The following applies: HepG2 E-box cis-reporter transcription, actives raise or lower the signal. The procedure, abridged:
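E-box-driven reporter transcripts measured in transiently transfected HepG2 after 24 h exposure: RNA reverse-transcribed, PCR-amplified, fluorescently labelled, digested and resolved by capillary electrophoresis. Gain or loss relative to DMSO.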

Assay [12] is described as follows: ATG_M_61_CIS: Attagene CIS-FACTORIAL HepG2 Assay for M61 Transcription Factor (Internal Marker) (AID 2282937). Conditions: HepG2 Attagene CIS-FACTORIAL M61 internal marker reporter; actives raise or lower the signal. In outline: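 HepG2 cells transiently transfected with multiplexed cis-promoter reporter units reporting endogenous transcription factor activity, measured 24 h after dosing. Reporter mRNA quantified by RT-PCR and capillary electrophoresis; bidirectional fit against DMSO baseline.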

Assay [13] is described as follows: ATG_EGR_CIS: Attagene CIS-FACTORIAL HepG2 Assay for human Early Growth Response 1 (EGR1) (AID 2282938). The following applies: HepG2 Attagene CIS-FACTORIAL EGR reporter mRNA; actives raise or lower the signal. In outline: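 HepG2 cells transiently transfected with cis-element-driven multiplexed reporter units, dosed for 24 h. EGR1-element reporter mRNA quantified by RT-PCR, 6-FAM labelling, HpaI digestion and capillary electrophoresis; bidirectional fit versus DMSO.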

A short description of assay [14]: ATG_M_19_CIS: Attagene CIS-FACTORIAL HepG2 Assay for M19 Transcription Factor (Internal Marker) (AID 2282939). Conditions: HepG2 Attagene CIS-FACTORIAL M19 internal marker reporter; actives raise or lower the signal. In outline:
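Background-control endpoint from a multiplexed HepG2 reporter panel. Cells carrying cis-regulated reporter constructs are treated 24 h, then reporter transcripts are amplified, fluorescently labelled and sized by capillary electrophoresis. DMSO defines baseline.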

A short description of assay [15]: ATG_ERE_CIS: Attagene CIS-FACTORIAL HepG2 Assay for Estrogen Response Element (ERE) (AID 2282940). Conditions: HepG2 ERE cis-reporter, Attagene RNA transcript; actives raise or lower the signal. In outline: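 Cells used were human hepatoma HepG2, transfected with multiple reporter transcription units under cis-regulatory promoters. Reporter mRNA, read 24 h post-dosing via fluorescent RT-PCR products on capillary electrophoresis, was fitted bidirectionally relative to DMSO.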

The nature of assay [16]: ATG_Ets_CIS: Attagene CIS-FACTORIAL HepG2 Assay for human Erythroblast Transformation Specific (ETS) (AID 2282941). The following applies: HepG2 ETS cis-reporter transcription, actives raise or lower the signal. The procedure, abridged: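 Cis-regulated reporter mRNA induction in HepG2 (transient transfection), 24 h exposure, RT-PCR plus capillary electrophoresis detection; DMSO serves as negative control and baseline.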

For assay [17], the target named is Hepatocyte nuclear factor 3-beta (Homo sapiens) (UniProt Q9Y261). In words: ATG_FoxA2_CIS: Attagene CIS-FACTORIAL HepG2 Assay for human Forkhead box A2 (FOXA2) (AID 2282942). The following applies: HepG2 cis-reporter transcription factor activity, 24 h; actives raise or lower the signal. In outline:
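HepG2 transiently transfected with a multiplexed cis-promoter reporter library read endogenous FOXA2 activity. After 24 h compound exposure, reporter mRNA was quantified by RT-PCR, HpaI digestion and capillary electrophoresis. Bidirectional fit against DMSO.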

Assay [18] in a line: ATG_FoxO_CIS: Attagene CIS-FACTORIAL HepG2 Assay for human Forkhead box O (FoxO) (AID 2282943). The following applies: HepG2 Attagene cis-reporter, FoxO element, mRNA; actives raise or lower the signal. In outline: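 Endogenous transcription factor activity read from multiplexed cis-promoter reporter transcripts in transiently transfected HepG2, 24 h after dosing. Reporter RNA measured via RT-PCR plus capillary electrophoresis of FAM-labeled products; gain or loss relative to DMSO.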

Assay [19] is described as follows: ATG_GATA_CIS: Attagene CIS-FACTORIAL HepG2 Assay for human GATA Binding Protein (AID 2282944). Conditions: HepG2 GATA cis-element reporter, Attagene multiplex mRNA; actives raise or lower the signal. In outline: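 Endogenous transcription factor activity was captured through cis-promoter-driven reporters in transfected HepG2 cells. After 24 h exposure, reporter transcripts were quantified by RT-PCR with fluorescent capillary electrophoresis, and responses fitted both directions against DMSO.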

Assay [20] deals with CCAAT/enhancer-binding protein beta (Homo sapiens) (UniProt P17676). In words: ATG_C_EBP_CIS: Attagene CIS-FACTORIAL HepG2 Assay for human CCAAT/Enhancer Binding Protein (C/EBP) beta (AID 2282927). The following applies: HepG2 Attagene cis-factorial transcription factor reporter; actives raise or lower the signal. The procedure, abridged: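 Endogenous C/EBPb-driven reporter transcripts measured in transfected human HepG2 cells at 24 h via RT-PCR and capillary electrophoresis of labelled fragments. Activity fitted in both directions relative to DMSO baseline.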
Chain of CCAAT/enhancer-binding protein beta (Homo sapiens) (P17676 whole entry, looked up, the tested form may be a part): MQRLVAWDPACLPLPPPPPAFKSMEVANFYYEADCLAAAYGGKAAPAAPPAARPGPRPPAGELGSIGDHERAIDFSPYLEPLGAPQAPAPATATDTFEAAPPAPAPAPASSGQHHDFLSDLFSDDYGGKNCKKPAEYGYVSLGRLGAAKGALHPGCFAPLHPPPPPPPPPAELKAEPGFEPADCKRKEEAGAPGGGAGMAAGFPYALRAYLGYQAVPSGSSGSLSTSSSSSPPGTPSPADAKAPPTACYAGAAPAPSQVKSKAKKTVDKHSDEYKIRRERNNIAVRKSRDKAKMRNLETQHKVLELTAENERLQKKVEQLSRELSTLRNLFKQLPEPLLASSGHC

Calls of active or inactive are those of the source. Rule for the calls: active = hit-call score of the fitted dose curve at least 0.9, where 1 is the maximum; inactive = score below 0.9.

Chain of Retinoic acid receptor alpha (Homo sapiens) (P10276 whole entry, looked up): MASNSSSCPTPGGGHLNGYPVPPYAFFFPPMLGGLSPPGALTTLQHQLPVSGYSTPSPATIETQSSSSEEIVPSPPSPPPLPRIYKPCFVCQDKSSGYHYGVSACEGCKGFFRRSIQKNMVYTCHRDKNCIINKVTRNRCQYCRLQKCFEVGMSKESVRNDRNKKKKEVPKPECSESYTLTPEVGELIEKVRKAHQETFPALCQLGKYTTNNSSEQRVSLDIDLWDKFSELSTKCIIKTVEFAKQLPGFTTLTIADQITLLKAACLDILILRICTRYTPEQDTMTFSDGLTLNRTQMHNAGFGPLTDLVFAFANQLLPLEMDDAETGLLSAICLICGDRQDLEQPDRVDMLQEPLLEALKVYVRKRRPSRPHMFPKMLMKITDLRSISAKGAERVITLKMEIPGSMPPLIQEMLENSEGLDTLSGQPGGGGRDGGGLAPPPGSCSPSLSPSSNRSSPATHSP
Chain of Hepatocyte nuclear factor 3-beta (Homo sapiens) (Q9Y261 whole entry, looked up): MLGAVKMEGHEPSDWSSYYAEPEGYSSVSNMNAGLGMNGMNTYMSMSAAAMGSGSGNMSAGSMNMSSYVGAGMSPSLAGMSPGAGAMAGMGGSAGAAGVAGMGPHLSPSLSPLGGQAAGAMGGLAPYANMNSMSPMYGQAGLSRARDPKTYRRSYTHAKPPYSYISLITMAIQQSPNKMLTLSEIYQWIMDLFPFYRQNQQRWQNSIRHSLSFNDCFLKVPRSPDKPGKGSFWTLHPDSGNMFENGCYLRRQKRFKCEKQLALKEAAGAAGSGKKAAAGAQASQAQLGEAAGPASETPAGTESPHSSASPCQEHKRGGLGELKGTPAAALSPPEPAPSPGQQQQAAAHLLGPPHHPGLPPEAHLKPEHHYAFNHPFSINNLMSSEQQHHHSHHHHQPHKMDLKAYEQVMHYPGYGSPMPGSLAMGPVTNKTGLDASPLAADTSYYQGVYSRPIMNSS
Chain of Aryl hydrocarbon receptor (Homo sapiens) (P35869 whole entry, looked up): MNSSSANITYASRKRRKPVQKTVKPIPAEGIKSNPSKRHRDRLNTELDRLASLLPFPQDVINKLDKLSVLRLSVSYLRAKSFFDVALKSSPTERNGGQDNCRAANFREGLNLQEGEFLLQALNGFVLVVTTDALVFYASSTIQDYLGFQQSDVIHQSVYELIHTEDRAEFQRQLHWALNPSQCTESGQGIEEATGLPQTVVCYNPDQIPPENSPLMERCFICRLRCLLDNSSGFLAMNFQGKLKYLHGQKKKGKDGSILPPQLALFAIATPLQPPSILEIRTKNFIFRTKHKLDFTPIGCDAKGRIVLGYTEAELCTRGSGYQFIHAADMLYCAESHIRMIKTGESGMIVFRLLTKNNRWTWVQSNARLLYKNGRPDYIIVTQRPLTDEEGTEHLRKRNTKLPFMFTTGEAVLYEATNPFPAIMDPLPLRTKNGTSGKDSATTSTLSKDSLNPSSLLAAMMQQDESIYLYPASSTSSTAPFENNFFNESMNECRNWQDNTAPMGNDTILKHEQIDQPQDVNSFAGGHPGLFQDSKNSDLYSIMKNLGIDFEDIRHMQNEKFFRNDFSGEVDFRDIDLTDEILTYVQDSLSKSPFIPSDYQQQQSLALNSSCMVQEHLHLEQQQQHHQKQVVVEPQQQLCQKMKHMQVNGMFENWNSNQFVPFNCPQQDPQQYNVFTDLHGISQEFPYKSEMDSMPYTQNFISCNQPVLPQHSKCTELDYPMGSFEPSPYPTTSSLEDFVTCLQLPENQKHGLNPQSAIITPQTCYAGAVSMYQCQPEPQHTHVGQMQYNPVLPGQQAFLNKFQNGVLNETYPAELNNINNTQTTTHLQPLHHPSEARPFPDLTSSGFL

As for `CCOc1ccc2c(c1)C(C)=CC(C)(C)N2`, the compound was called inactive in assay [1], in [2], in [5], in assay [7], in assay [8] and in assay [9]. Also, the compound was called inactive in assay [10], in assay [12], in [14], in [17] and in assay [19]. The AC50 in [3] was 69.4 µM (active); in assay [4] it was 175 µM (active); in assay [6], 100 µM (active); in assay [11], 156 µM (active); in assay [13], 144 µM (active); in assay [15], 25.5 µM (active). Besides, the AC50 in assay [16] is 181 µM (active); in assay [18] it was 179 µM (active).
For `CCCCCC(=O)O`, the compound was called inactive in assay [1], in assay [2], in assay [3], in assay [4], in assay [6] and in assay [7]. For the same compound, the result in assay [8], in assay [9], in assay [10], in assay [11], in assay [12] and in assay [13] was inactive. The compound was called inactive in [14], in assay [15], in [16], in [17], in [18] and in assay [19]. Moreover, the concentration at half-maximal activity (AC50) in [5] is 82.2 µM (active).
On to `COc1ccc(C)cc1N`, for which the outcome in assay [1], in [2], in assay [3], in assay [4], in assay [6] and in assay [7] was inactive. Further, the outcome in assay [8], in assay [9], in assay [10], in assay [11], in [12] and in assay [13] was inactive. Also, the call in assay [14], in assay [15], in assay [16], in assay [17], in assay [18] and in assay [19] was inactive. Moreover, the AC50 in assay [5] was 100 µM (active).
As to `CC1(C)NC(=O)NC1=O`, the outcome in assay [1], in assay [2], in assay [20], in assay [3], in assay [4] and in [5] was inactive. In addition, the result in assay [6], in assay [7], in [8], in [10], in assay [11] and in [12] was inactive. The compound was called inactive in [13], in assay [14], in assay [16], in assay [17], in assay [18] and in [19]. In assay [15], the AC50 is 26.3 µM (active).
As to `CCCCN(CCCC)CCCC`, the compound was called inactive in assay [1], in [2], in assay [20], in assay [3], in assay [4] and in [5]. Moreover, the compound was called inactive in assay [6], in assay [7], in [8], in [10], in assay [11] and in [12]. Further, the result in [13], in assay [14], in [15], in assay [16], in [17] and in [18] was inactive. In assay [19], the call was inactive.
Consider `CCCCCCCCCCCC(=O)OC`, for which the compound was classed as inactive in assay [1], in assay [2], in assay [20], in assay [3], in assay [4] and in assay [5]. Besides, the call in assay [6], in assay [7], in assay [8], in [10], in [11] and in assay [12] was inactive. Further, the compound was classed as inactive in assay [13], in assay [14], in assay [15], in assay [16], in assay [17] and in assay [18]. Further, in [19], the compound was classed as inactive.
`CCOC(=O)C(C)(C)Oc1ccc(Cl)cc1`: the compound was called inactive in assay [1], in [2], in assay [20], in assay [3], in assay [4] and in [5]. The result in assay [6], in [7], in [8], in assay [10], in assay [11] and in [12] was inactive. In addition, the compound was called inactive in assay [13], in assay [14], in assay [15], in assay [16], in assay [17] and in assay [18]. Moreover, in assay [19], the call was inactive.
